Screening data as filed in PubChem BioAssay.
HT1080NT lethal – kills 2HG-producing HT-1080-NT fibrosarcoma cells. Potency, µM (top dose mostly 46.1 µM), hits mostly cytotoxic. AID 686970. 360,000 tested, 1.6% active. HT-1080-NT fibrosarcoma viability, CellTiter-Glo ATP luminescence, 48 h;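 also: NT is the 2HG producing partner of a matched IDH1 knockdown line; nearly all actives have a fitted effect of over 55% in size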
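750 cells/well, RPMI + 5% FBS; 2 h settle, compound pin-transfer, 48 h at 37 degrees C. CellTiter-Glo 10 min RT, luminescence. Normalized to DMSO and media-only wells.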
HT1080 IDH1KD tx – kills HT-1080 cells with IDH1 knockdown | HT-1080 IDH1 knockdown viability, ATP luminescence, 48 h | Potency, µM (series often up to 46.1 µM), actives largely listed as cytotoxic | 360,000 tested, 2% active | AID 686971
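IDH1KD HT-1080 cells, 750/well, RPMI + 5% FBS; compound pinned after 2 h settling; 48 h, 37 °C; CellTiter-Glo luminescence; % activity normalised to DMSO and no-cell wells; curves fitted, classed by r2 and efficacy.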
IL1B secr inh – inflammasome signaling inhibition, IL-1 beta readout | THP-1 LPS/ATP IL-1B secretion, AlphaLISA, 16 h; active compounds read low | activity change, % at 57.5 µM | 360,000 tested, 4.7% active | AID 743279; in the data active = activity change below about -50%; inconclusive = mostly about -30% to -49%
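THP-1 cells pretreated 1 hr with compounds (up to 57.5 uM final), then stimulated with LPS (250 ng/mL final) plus ATP (1.25 mM final); secreted IL-1B measured by AlphaLISA after 16 hr, decreased signal indicating inhibition.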
HepG2 viability – kills HepG2 cells in TGF-b inhibitor counter-screen | 410,000 tested, 0.76% active | AID 588856 | HepG2 CAGA-GFP viability, ATP luminescence, 18 h | Potency, µM (doses to about 46.1 µM), hits mostly cytotoxic
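CellTiter-Glo luminescence gave cytotoxicity after 18 hours at 37 degrees C. The cells were HepG2 CAGA-GFP in 1% FBS DMEM, stimulated with 500 pg/mL TGF-beta after compound addition. %Activity was normalised to no-cell wells (complete cell-killing) and DMSO (no toxicity), and curves were fitted and classified.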
Giardia kill – Giardia lamblia killing | Giardia lamblia trophozoite viability | activity change, % at 7.66 µM, hits read low | 340,000 tested, 0.15% active | AID 540267; in the data active = activity change below about -80%; inconclusive = between about -30% and that limit;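 also: parasites exposed to compound for two days anaerobically before the ATP read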
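ATP-content bioluminescence gauges trophozoite survival. Cells (100/well) receive compound and incubate anaerobically for 48 hrs at 37 deg C; detection reagent follows for 15-30 min at room temperature.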
TGFb SMAD3 inh – inhibitors of TGF-b signaling. HepG2 CAGA-GFP TGF-b/SMAD3 reporter, GFP fluorescence, 18 h; TGF-beta stimulated, 500 pg/mL final. Potency, µM (highest dose often 46.1 µM), most hits filed as inhibitors. 410,000 tested, 1.2% active. AID 588855; also: nearly all actives have a fitted effect of over 65% in size
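Cell-based qHTS in HEPG2 carrying a CAGA-GFP Smad reporter; compounds added before 500 pg/mL final TGF-beta, 18 h incubation at 37 degrees C, GFP fluorescence quantified per cell by imaging cytometry.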
Numbers stand for hits; - = inactive; ? = inconclusive; . = no result given; [ ] = dose if it differs, or a comment. Only some compounds are listed: those with a hit (about 6.5% of all), similar ones and a draw of the others. Unless noted, calls follow the shape of the dose curve; as a rule, active = well fitted curve in the direction sought with a large enough effect; inconclusive = small, poorly fitted or top-dose-only effect, or another doubt; inactive = no such curve, though single readings can be large; an effect the other way counts as inactive or inconclusive.

SMILES | HT1080NT lethal | HT1080 IDH1KD tx | IL1B secr inh | HepG2 viability | Giardia kill | TGFb SMAD3 inh
Cc1cc(C)c(Nc2cc(S(=O)(=O)O)c(N)c3c2C(=O)c2ccccc2C3=O)c(C)c1 | - | - | -55 | - | - | ?
Cc1onc(-c2ccccc2Cl)c1C(=O)Nc1sc2c(c1C(N)=O)CCC(C)C2 (stereo unspecified) | - | - | -51 | - | - | ?
CCCn1c(SCC(=O)N2CCCCC2)nnc1C(C)C | - | - | - | - | - | -
COc1ccc(C(=O)NNC(=O)C2CC=CCC2)cc1 (stereo unspecified) | - | - | - | - | - | -
CN(C)CCCN(C(=O)c1ccc(S(=O)(=O)N(C)C)cc1)c1nc2cc3c(cc2s1)OCO3 | - | - | - | - | - | -
CC1=C(C(=O)Nc2cc(C(=O)N(C)Cc3ccccc3)ccc2C)SCCO1 | - | - | -54.8 | - | - | -
Cc1cccc(C(=Cc2ccc([N+](=O)[O-])cc2)C(=O)O)c1 | - | - | - | - | . | -
O=c1[nH]c2cc3c(cc2cc1CN(Cc1ccccc1)Cc1nnnn1Cc1ccco1)OCCO3 | - | ? | -59 | - | - | -
CCc1ccc(S(=O)(=O)/N=C2\C=C(NS(=O)(=O)c3ccccc3)C(=O)c3ccccc32)cc1 | - | - | - | - | - | ?
CC(=O)N1CC2(CC(c3ccccc3F)=NO2)CN1c1ccc(Cl)cc1 (stereo unspecified) | - | - | - | - | . | -
Cc1cc(C(=O)NC(Cc2c[nH]c3ccccc23)C(=O)O)c(C)o1 (stereo unspecified) | - | - | - | - | - | -
COc1ccc(S(=O)(=O)NCC(c2ccco2)S(=O)(=O)c2ccc(C)cc2)cc1C (stereo unspecified) | . | . | . | - | . | 10µM
O=C(O)c1ccc(NC(=S)NCc2ccccc2)cc1 | - | - | - | - | - | -
CCOc1ccccc1NC(=O)C(=O)NCC(c1cccnc1)N1CCN(c2ccccc2)CC1 (stereo unspecified) | . | . | . | - | . | -
O=Cc1cc([N+](=O)[O-])ccc1N1CCN(Cc2ccc3c(c2)OCO3)CC1 | - | - | -63.8 | - | - | -
Fc1ccc(-n2cc(CNCCc3ccncc3)c(-c3ccccc3Cl)n2)cc1 | - | - | - | - | - | -
O=C(O)c1ccc(-n2ncc3c2/C(=C/c2cccc([N+](=O)[O-])c2)CC3)cc1 | - | - | - | - | - | -
O=C1c2ccccc2-c2cccnc21 | - | - | - | - | - | -
Fc1ccc(CNC(=S)NC2CCCC2)cc1 | - | ? | -142 | - | - | -
Cc1onc(-c2ccccc2)c1C(=O)Nc1cc(C(F)(F)F)ccc1N1CCOCC1 | ? | 2.9µM | - | - | - | -
Cc1ccc(CN(C)C(=O)c2ccc(NS(=O)(=O)c3ccc4[nH]c(=O)[nH]c4c3)cc2)cc1 | - | - | - | - | - | ?
CC[C@]12c3[nH]c4cc(-c5ccco5)ccc4c3CCN1C(=O)[C@@H](CC(=O)NCCc1ccccn1)C[C@@H]2C(=O)N1CCN(C(=O)C2CC2)CC1 | - | - | - | - | - | ?
S=C(Nc1cccc(Cl)c1)N(CCCN1CCCC1)Cc1cccn1Cc1ccc(Cl)cc1 | 16µM | 18µM | -101 | 25µM | - | ?
Cc1nc2ncnn2c(C)c1CCC(=O)N1CCc2ccccc2C1 | - | - | - | - | - | -
CN(C)CCNc1nc2sc3c(c2c(=O)n1-c1ccc(F)cc1)CCCCC3 | 23.1µM | ? | -53.8 | - | - | ?
SMILES | HT1080NT lethal | HT1080 IDH1KD tx | IL1B secr inh | HepG2 viability | Giardia kill | TGFb SMAD3 inh
CC1CCCC(NC(=O)COC(=O)CCc2ccccc2)C1C (stereo unspecified) | - | - | - | - | - | -
Cc1ccc(NC(=S)N/N=C/c2c(Cl)cccc2Cl)c(C)c1 | ? | 0.52µM | - | - | - | -
CSC1CCCCC1(O)CSc1nc2c(cc1C#N)CCCC2 (stereo unspecified) | - | - | - | - | - | -
Cc1ccc(-n2ncc3c(NCCCOC(C)C)ncnc32)c(C)c1 | - | - | - | - | - | -
CC(=O)c1ccc(N2CCN(C(=O)C(=O)c3c(C)[nH]c4ccccc34)CC2)cc1 | - | - | - | - | - | -
CCc1ccc(-c2cc(C)no2)cc1S(=O)(=O)Nc1cc(C)ccn1 | - | - | - | - | - | -
COc1ccccc1C1C=C(c2ccccc2)Nc2nnnn21 (stereo unspecified) | ? | 16µM | - | - | - | -
O=C(NCc1nc(-c2ccc(C(F)(F)F)cc2)no1)Nc1ccc(F)cc1F | - | - | - | - | - | -
Fc1ccc(Nc2ncnc3sccc23)cc1 | - | - | - | - | - | -
CCOc1ccc(S(=O)(=O)N(C(=O)c2ccco2)c2cc3sc(=O)oc3c3ccccc23)cc1 | ? | - | -95 | - | - | ?
CN(C)CCNC(=O)C(c1ccccc1)c1ccccc1 | - | - | - | - | - | -
O=[N+]([O-])c1ccc(NCc2ccc3c(c2)OCO3)cc1 | - | - | - | - | ? | -
CCc1nc(N2CCN(C(=O)CCCl)CC2)c2c3c(sc2n1)CCCC3 | - | - | - | - | . | -
C/C(CC(=O)Nc1ccccn1)=N\NC(=O)c1ccc2ccccc2c1 | - | - | - | - | - | -
CC1(C)CC(=O)C2=C(C1)OC(N)=C(C#N)C2c1ccoc1 (stereo unspecified) | - | - | - | - | - | -
CCOC(=O)c1cc(C)n(CC2CCC(C(=O)Nc3ccc(Cl)cc3)CC2)c1C (stereo unspecified) | . | . | . | - | . | 8.9µM
O=S(=O)(/C=C/c1ccccc1)Oc1ccccc1 | ? | ? | -89 | - | - | ?
Cc1ccc2nc(NC(=O)CN(C)S(=O)(=O)c3cccc4nsnc34)sc2c1 | ? | 8.2µM | - | - | - | -
CC(C)COc1ccc(C(=O)CCN2CCCCC2)cc1 | 18µM | ? | - | - | - | ?
C=C(C)c1nc(Oc2ccccc2)nc(Oc2ccccc2)n1 | ? | ? | -100.0 | - | - | 11.2µM
CN(C)CCN(C(=O)CCS(=O)(=O)c1ccccc1)c1nc2c(F)cccc2s1 | - | - | - | - | - | -
Cc1nn(C)cc1NC(=O)CCSc1nc(-c2ccco2)cc(C(F)(F)F)n1 | - | - | - | - | - | ?
Cc1nc(-n2[nH]c3c(c2=O)CCCC3)[nH]c(=O)c1Cc1ccccc1 | ? | ? | -106 | - | - | -
COC(=O)C1=CN(c2ccc(F)cc2)C(N)=C(C#N)C1c1ccc(-c2ccccc2)cc1 (stereo unspecified) | 10µM | 10µM | - | . | . | .
CCCCCCn1c(N2CCN(c3ccccc3)CC2)nc2c1c(=O)n(C)c(=O)n2C | - | - | - | - | - | -
Cc1cccc(CC(Cc2nc3ccccc3[nH]2)c2nc3ccccc3[nH]2)c1 (stereo unspecified) | 18.4µM | 25.9µM | -75.5 | - | - | ?
Cc1cccc2c(N)c3c(nc12)CCCC3 (tested in a mixture with another compound) | - | - | - | - | - | -
